# Experimental data: the supplement of paper PMC9433436
# ± gives the standard deviation of the averaged measurements. Whole data set: some 4,100 sequences, median “relative kcat/Km (krel) vs genomic leader AAAGAU” near 1.7, cut for the highest 2% near 6.5. For the sample, the highest values were picked, then their nearest neighbours and some sequences at random.
# Target: T1, E. coli RNase P holoenzyme (M1 P RNA + rnpA protein) (UniProt P0A7Y8)
# T1 sequence: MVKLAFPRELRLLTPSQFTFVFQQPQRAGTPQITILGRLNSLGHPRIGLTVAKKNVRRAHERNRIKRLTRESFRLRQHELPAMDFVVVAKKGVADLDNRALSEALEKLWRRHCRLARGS
# Test: relative kcat/Km (krel) vs genomic leader AAAGAU (relative (reference leader = 1)); higher = faster RNase P cleavage
# Summary of the method: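 Relative kcat/Km (krel) values came from internal competition kinetics on sequencing read ratios, normalised to the genomic leader and averaged over two technical replicates. A precursor tRNA-Met pool with randomized leader positions −6 to −1 was cleaved by E. coli RNase P holoenzyme (P RNA plus C5 protein) under multiple-turnover conditions at 37 °C. The buffer held 50 mM Tris-HCl pH 8, 100 mM NaCl and 17.5 mM MgCl2, and unreacted precursor was gel-purified at ~5–30% conversion, made into cDNA libraries and Illumina-sequenced.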
# [1] = fraction of substrate reacted: ~26-29% (28.66% repeat 1, 26.4% repeat 2)
# [2] = fraction of substrate reacted: ~9-10% (9.79% repeat 1, 9.1% repeat 2)
# [3] = fraction of substrate reacted: ~13-16% (15.68% repeat 1, 13.17% repeat 2)
Sequence,relative kcat/Km [1],relative kcat/Km [2],relative kcat/Km [3]
ACACGG,–,–,0.487 ± 0.4
CAAGCT,1.37 ± 0.37,1.48 ± 1.3,0.905 ± 0.4
CGTTTA,4.14 ± 1.4,2.35 ± 0.28,3.11 ± 0.48
AGTAGG,1.52 ± 0.61,–,–
AACTGT,0.608 ± 0.51,0.625 ± 0.14,0.97 ± 0.59
CCACCG,1.08 ± 0.58,–,–
CCCTTC,4.51 ± 1.3,3.11 ± 1.4,3.36 ± 0.74
TAGCTT,2.8 ± 1.2,1.84 ± 0.3,2.04 ± 0.21
ACAAAC,2.42 ± 0.36,1.92 ± 1.6,1.88 ± 1.1
CGCTAT,5.95 ± 2.4,3.49 ± 0.87,4.44 ± 1.6
ACGACA,1.9 ± 0.45,1.74 ± 0.19,1.62 ± 0.86
TAAGGC,2.44 ± 2.2,1.46 ± 0.72,–
CTCCTT,6.06 ± 2.3,3.67 ± 1.4,4.28 ± 0.77
ACCGCC,4.69 ± 1,2.87 ± 1.1,2.93 ± 0.072
TGAACT,2.58 ± 0.76,1.41 ± 0.67,1.85 ± 0.71
ATCAGT,2.19 ± 2.2,–,1.79 ± 1.8
CTCTAA,8.82 ± 3.7,4.48 ± 1.2,6.21 ± 1.1
ACCCAA,4.83 ± 1.9,2.3 ± 0.84,2.69 ± 0.25

Sequence,relative kcat/Km [1],relative kcat/Km [2],relative kcat/Km [3]
GTCATC,8.03 ± 3.5,4.03 ± 1.8,5.36 ± 1.2
AACAAT,4.49 ± 1.9,1.84 ± 0.24,3.26 ± 0.41
TTAACT,2.03 ± 0.47,1.58 ± 0.78,1.54 ± 0.2
ATGCCG,0.567 ± 0.043,–,–
ATTCCA,1.93 ± 0.82,2.17 ± 0.89,2.11 ± 0.63
ACCCAC,5.48 ± 1.8,3.6 ± 1.7,3.71 ± 0.7
CACGGT,1.7 ± 0.39,–,–
GTCGAC,9.01 ± 3.7,3.76 ± 0.29,5.92 ± 1.9
ATCCCC,4.59 ± 2.2,2.42 ± 0.41,3.13 ± 0.35
CAATAT,6.37 ± 3,3.27 ± 0.33,4.46 ± 0.96
TTATAA,6.51 ± 2.4,3.65 ± 1.4,4.53 ± 0.46
ACGCAA,2.25 ± 0.13,1.95 ± 1.4,1.95 ± 0.18
AAAATC,1.37 ± 0.15,2.07 ± 0.94,1.14 ± 0.28
TCCTAC,9.69 ± 4.1,4.6 ± 1.6,5.74 ± 0.95
TGGACT,0.76 ± 0.046,1.76 ± 0.67,0.899 ± 0.057
AACGTG,0.741 ± 0.57,–,–
GGGGCG,0.656 ± 0.0035,0.268 ± 0.026,–
